Screening data from PubChem BioAssay.
Bfl-1 A1 inh: inhibitors of the anti-apoptotic protein A1, read as caspase activation. caspase activation, % (test concentration not listed). MEF A1-2A-BIM cells, Caspase-Glo 3/7 luminescence, 3 h; percent of clofoctol response, vehicle zero. hit rate 0.066% among 330,000;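 active means over half of replicate activation scores above 10%, or exactly half above 10 with the replicate mean above 10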
NTR1 ag: agonists of human neurotensin receptor NTR1; NTR1-U2OS beta-arrestin-GFP spot imaging, agonist mode; activation, % at 20 µM; hit rate 0.17% among 330,000;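 active means activation at or above 40% of the spot to cytoplasm intensity ratio, with at least 20 cells analyzed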;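 further: 0% = DMSO without peptide and 100% = 100 nM NTR1 peptide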
Target sequence (P30989 whole entry, looked up): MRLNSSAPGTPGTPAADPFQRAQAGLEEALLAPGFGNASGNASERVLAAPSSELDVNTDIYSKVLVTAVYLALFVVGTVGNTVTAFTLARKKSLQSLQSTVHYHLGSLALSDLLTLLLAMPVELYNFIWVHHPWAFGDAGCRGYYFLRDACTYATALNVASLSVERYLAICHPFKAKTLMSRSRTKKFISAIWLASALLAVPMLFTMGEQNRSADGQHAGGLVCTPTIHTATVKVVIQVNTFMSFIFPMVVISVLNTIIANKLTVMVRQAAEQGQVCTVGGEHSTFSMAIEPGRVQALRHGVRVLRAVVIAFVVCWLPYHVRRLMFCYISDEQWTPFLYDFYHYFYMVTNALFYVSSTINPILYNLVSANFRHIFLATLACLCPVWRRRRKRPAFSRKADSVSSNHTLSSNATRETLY
Beta apoptosis: blocks beta cell apoptosis | INS-1E cytokine-induced death, ATP luminescence, 48 h; percent of positive-control rescue, neutral wells zero | protection from apoptosis, % (no concentration beside the values) | hit rate 0.8% among 300,000;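 active means Every replicate reaches about 75%, or at least half do and their mean reaches it too, limit read from the data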;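 further: 0% = cytokine-treated negative control wells and 100% = positive control rescue; higher means more ATP so stronger rescue from cytokine killing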
Mdm2 MdmX PPI: human Mdm2/MdmX binding inhibition; SaOS-2 split-luciferase Mdm2/MdmX complementation, luminescence; hit rate 3% among 330,000; O15151+Q00987; AID 485346; inhibition, % at 8 µM;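 active means inhibition of at least 50% at 8 µM in the primary screen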
Jurkat NFkB inh: inhibitors of the PMA/ionomycin-induced NF-kB reporter in Jurkat cells. PMA/ionomycin-induced NF-kB luciferase reporter, luminescence. hit rate 0.53% among 330,000. inhibition, % at 4 µM. AID 435003; in the data active means inhibition above about 50%
697 NFkB inh: lowers PMA/ionomycin-induced NF-kB signal in 697 B cells; 697 B-cell NF-kB luciferase reporter, 16 h; inhibition, % at 4 µM; AID 435022; hit rate 0.33% among 330,000; in the data active means inhibition above about 35%
Mdm2 MdmX conf: human Mdm2/MdmX binding inhibition, confirmed. shares compounds with Mdm2 MdmX PPI. luminescent assay. inhibition, % at 8 µM. hit rate 55% among 10,000. AID 489028; in the data active means inhibition above about 40%
FLuc counter: full-length luciferase inhibition in Mdm2/MdmX counter-screen; SaOS-2 full-length luciferase counterscreen, luminescence; inhibition, % at 8 µM; shares compounds with Mdm2 MdmX PPI; hit rate 77% among 6,200;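 active means mean inhibition at 8 µM reaching about 37%, which flags the compound as non-specific, limit read from the data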;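 further: p53-null SaOS-2 cells with luciferase driven by a doxycycline-inducible promoter; compound on cells about two nights before reading with doxycycline added after day one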
Starred values were filed as active, the others as inactive; x = no result given. Hits are enriched below; roughly 3.8% of the tested compounds scored in any of these assays.

SMILES | Bfl-1 A1 inh | NTR1 ag | Beta apoptosis | Mdm2 MdmX PPI | Jurkat NFkB inh | 697 NFkB inh | Mdm2 MdmX conf | FLuc counter
CC[C@H](C)[C@@H](CN[C@H](C)CNC)NCCC(c1ccccc1)c1ccccc1 | 0 | 31 | -7 | 99* | -7 | 19 | 93* | 4
CCN1C(=O)/C(=C/C=C2/Sc3ccccc3N2CCO)SC1=S | 0 | -3 | -8 | 70* | -5 | 15 | 19 | x
CCC(Sc1nc2cc3c(cc2c(=O)n1Cc1ccco1)OCO3)C(=O)Nc1ccccc1OC (centres undefined) | 2 | 7 | 18 | 61* | -7 | -13 | 44* | 80*
CCC(=O)Nc1ccc(-c2cc(-c3ccccc3)nc(-c3ccc(NC(=O)CC)cc3)n2)cc1 | 0 | -1 | 17 | 84* | 2 | -27 | 38 | 64*
CCC(C)Sc1ccc(-c2nc3ccc(C)cn3c2NCc2ccccc2)cc1OC (centres undefined) | 0 | 25 | 97* | 97* | -35 | -87 | 57* | 39*
COc1nc(/C=C/N(C)C)c([N+](=O)[O-])c(OC)n1 | 2 | 0 | -6 | 52* | -1 | -17 | 22 | x
CCn1cc(C(=O)O)c(=O)c2cc(F)c(N3CCN(C(=S)NC(=O)c4ccccc4Br)CC3)cc21 | 0 | 0 | -8 | -13 | -20 | 11 | x | x
Cc1cccc(-c2nnn(Cc3nnc(NC(=O)c4ccccc4)s3)n2)c1 | 1 | 1 | -5 | 71* | 9 | 0 | -6 | x
Cc1n[nH]c(C)c1S(=O)(=O)N(C)Cc1ccco1 | 0 | -1 | 6 | -1 | -6 | -6 | x | x
O=S(=O)(NCC(Nc1ccc(Cl)cc1)c1ccccc1)c1ccccc1 (centres undefined) | 0 | 15 | 7 | 17 | 8 | -4 | x | x
C=CCN1c2ccccc2[C@]23C[C@@H](C(=O)OC)N(C(=O)c4ccc(Br)cc4)C2=NC(C(=O)OC)=C(C(=O)OC)[C@H]13 | -1 | -1 | -10 | 96* | -9 | 0 | 68* | 53*
COc1ccc(C(=O)N2CCN(C(=O)c3cc(OC)c(OC)c(OC)c3)CC2)cc1 | 1 | 0 | -3 | 15 | 7 | -12 | x | x
Cc1cc(C)n2cc(COc3ccc4ccccc4c3)nc2n1 | -1 | -1 | -1 | -218 | -106 | -182 | x | x
CCN1CCN(c2cc(C)c3cc(NC(=S)N4CCN(c5ccccc5F)CC4)ccc3n2)CC1 | -1 | 1 | -1 | 80* | -10 | 2 | 45* | 60*
Cc1onc(-c2ccccc2Cl)c1C(=O)O/N=C(\N)c1ccc([N+](=O)[O-])o1 | -1 | 2 | 68 | 60* | 9 | 26 | 40 | 70*
O=c1c(Cl)cc(Cl)nn1-c1ccccc1 | -2 | 18 | -6 | 55* | -1 | -15 | 28 | x
Cc1cc(C)n(Cc2ccc(NC(=O)c3nn(C)cc3[N+](=O)[O-])cc2)n1 | -1 | 0 | -64 | 71* | 20 | 13 | 52* | 59*
Cc1ccc(N/N=C(\C#N)C(=O)c2ccsc2)cc1 | -1 | 0 | 14 | -1 | 0 | -32 | x | x
O=C(C[C@H]1C/C=C\C[C@H](NC(=O)OCC2c3ccccc3-c3ccccc32)C(=O)O[C@H](c2ccccc2)CNC1=O)N[C@H](CO)Cc1ccccc1 | 0 | 10 | 35 | 78* | -13 | -9 | 47* | 56*
Cc1ccc(NC(=O)Nc2nnc(Cc3ccc([N+](=O)[O-])cc3)s2)cc1C | 1 | 9 | x | 57* | 2 | 17 | 36 | 39*
CSc1c(CC(=O)Nc2ccccc2)n(C)c2ccccc12 | 0 | 3 | x | 50* | -26 | -124 | -35 | x
CC(=O)O[C@H]1[C@H](O)[C@H](Oc2c(O)c(C)c3c4c2[C@@H](C)CC[C@@H]4[C@@H](C)C[C@H]3C=C(C)C)O[C@@H](C)[C@H]1O | x | 8 | x | 74* | 2 | -3 | -5 | x
CC(=O)Nc1cccc(-c2cnc(N)c(C(=O)c3cccnc3)n2)c1 | -1 | 2 | -38 | 90* | 21 | -45 | 93* | 54*
CCOc1ccc(-c2c(C(=O)N/N=C/c3c[nH]c4ccccc34)nnn2-c2nonc2N)cc1 | 1 | 6 | 5 | -15 | -2 | -9 | x | x
Cc1ccc(C2C(C#N)=C(N)Oc3cc4c(cc32)OCO4)cc1 (centres undefined) | -1 | 1 | 7 | 55* | 32 | -24 | 65* | 64*
SMILES | Bfl-1 A1 inh | NTR1 ag | Beta apoptosis | Mdm2 MdmX PPI | Jurkat NFkB inh | 697 NFkB inh | Mdm2 MdmX conf | FLuc counter
CCn1c(=O)c(C(=O)CN2CCN(S(=O)(=O)c3ccc(C)cc3C)CC2)c(N)n(Cc2ccccc2)c1=O | -1 | 8 | 4 | 53* | 29 | 26 | 43* | 75*
COC(=O)COc1ccc(/C=C2/SC(=O)N(CC(=O)N3CCCC3)C2=O)cc1Br | -1 | 8 | x | 56* | -15 | 2 | 11 | x
CCNc1nc(SCC(=O)Nc2ccc(Cl)c(Cl)c2)nc(N2CCOCC2)n1 | 1 | 27 | -3 | 49 | 16 | -5 | x | x
Cc1ccc2nc(N3CCN(c4cccc(C)c4C)CC3)c3nnnn3c2c1 | -1 | 15 | x | -9 | -2 | -14 | x | x
CCc1nnc(NS(=O)(=O)c2ccc(NC(=O)c3cccc(OC)c3)cc2)s1 | 0 | 1 | -1 | -6 | 13 | -4 | x | x
COc1ccc(CCN2C(=O)NC(NS(=O)(=O)c3ccccc3)(C(F)(F)F)C2=O)cc1OC (centres undefined) | 0 | 0 | -5 | -1 | 12 | 16 | x | x
COc1ccc(N(CC(=O)N/N=C(\C)c2ccc(OC)c(OC)c2)S(=O)(=O)c2ccccc2)cc1 | 0 | -1 | -8 | 28 | -3 | -1 | x | x
CN(C)C(CNC(=O)c1cc(S(=O)(=O)N(C)Cc2ccccc2)ccc1Cl)c1ccco1 (centres undefined) | 0 | 1 | -2 | 15 | 9 | 4 | x | x
Cc1cc(-c2ccc(S(=O)(=O)N(C)Cc3ccccc3)cc2)on1 | -1 | 0 | 0 | 9 | 3 | -4 | x | x
O=C(CCCOc1cccc(Br)c1)NC1CCC(O)CC1 (centres undefined) | 0 | 0 | 5 | -4 | 7 | 3 | x | x
O=C(Nc1nnc(-c2ccccc2)s1)c1ccccc1F | -1 | -3 | 1 | -67 | -62 | -79 | x | x
Cn1c(SCc2ccccc2C#N)nnc1-c1ccncc1 | -1 | -1 | x | 9 | -13 | -13 | x | x
COc1ccc(-n2cc(CN[C@H]3CCCCNC3=O)c(-c3cccc(F)c3)n2)cc1 | 1 | 0 | -2 | -15 | -6 | 10 | x | x
Cc1cc(NC(=O)CSc2nc3c(sc4ccccc43)c(=O)n2CCc2ccccc2)n[nH]1 | 0 | 3 | 11 | 62* | -4 | 9 | -6 | x
Cc1cc(SC#N)cc(C)c1NC(=O)CCl | 1 | 3 | 1 | 59* | 21 | 0 | 49* | 34
